The source made the active and inactive calls. Rule for the calls: active = hit-call score of the fitted dose curve at least 0.9, where 1 is the maximum; inconclusive = response in the unintended direction; inactive = score below 0.9.

The nature of this test: CPHEA_Stoker_NIS_Cytotoxicity: Cytotoxicity Assessment for CPHEA's Radioactive Iodide Uptake (RAIU) Assay for Sodium/Iodide Symporter (NIS) Inhibition, Stoker and Laws Labs (AID 2283897).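 For AC50: active means loss of ATP signal versus DMSO meaning cytotoxicity.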 The protocol: CPHEA_Stoker_NIS is a cell-based, single-readout assay that uses hNIS-HEK293T-EPA, a novel human kidney cell line expressing human NIS, with measurements taken at 2 hours after chemical dosing in a 96-well plate. This radioactive iodide uptake (RAIU) assay is used to identify inhibitors of NIS-mediated iodide uptake. A parallel cytoxicity assay (Cell Titer Glo, Promega) was also run in the same cell line.CPHEA_Stoker_NIS_Cytotoxicity is one of 2 assay components measured from the CPHEA_Stoker_NIS assay. It is designed to make measurements of atp content, a form of viability reporter, as detected with bioluminescence signals by Luciferase-coupled ATP quantitation technology.Data from the assay component CPHEA_Stoker_NIS_Cytotoxicity was analyzed at the endpoint, CPHEA_Stoker_NIS_Cytotoxicity, in the positive analysis fitting direction relative to DMSO as the negative control and baseline of activity. Using a type of viability reporter, measures of ATP content for loss-of-signal activity can be used to understand the viability. To generalize the intended target to other relatable targets, this assay endpoint is annotated to the cell cycle intended target family, where the subfamily is cytotoxicity.
hNIS-HEK293T-EPA cells were seeded with a MultiFlo FX dispenser (BioTek, Winooski, VT) into ScintiPlate-96 microplates (Perkin Elmer, Waltham, MA) at a density of 4.0x10^4 cells per well in 200uL growth media and incubated for 40 hours before experimentation. On day of the assay, carrier-free 125I (Perkin-Elmer, Waltham, MA; specific activity: 17.4Ci/mg) was diluted with Hanks' balanced salt solution (Sigma, St. Louis, MO) supplemented with 10mM HEPES (uptake buffer; pH 7.4) at 5uCi/mL (288pg 125I/mL uptake buffer; 2.30nM). The assay was initiated by washing cells twice with 200uL uptake buffer using a 96-well Tecan HydroSpeed plate washer (Tecan, Mannedorf, Switzerland). Uptake buffer (59.7uL) was then added back to each well. Chemical samples (350nL at 200X) were administered using the HDR tool as previously described to achieve a 1X chemical/0.5% final DMSO concentration with subsequent addition of 10uL of 125I dilution (final [125I]: 329pM; 2.88pg/well) for a final reaction volume of 70uL/well. Cells were incubated at room temperature for 2 hours and then washed twice with 200uL ice cold uptake buffer. All uptake buffer was aspirated from wells, plates were sealed, and read on a MicroBeta2 plate reader (Perkin Elmer, Waltham, MA) using a detection protocol to measure CPM corresponding to intracellular 125I concentration. Each chemical concentration (0.001, 0.01, 0.1, 1.0, 10, and 100uM) was assayed in triplicate with three independent biological replicate plates (3 sequential cell passages). Additionally, a concentration response of NaClO4 (0.001, 0.01, 0.1, 1.0, 10, and 100uM) served as a positive control inhibition curve on each RAIU assay plate. DMSO control wells were assayed on each plate as a measure of maximum iodide uptake for normalization and determination of intra- and inter-assay variation. (Toxicol In Vitro, 2017, 40:66-78).
A word on the AC50: it is the concentration at which the activity in the assay is half-maximal. As to `CC(C)N1C(=O)N(c2ccccc2)CSC1=NC(C)(C)C`, the AC50 was 40.8 µM (active).

For `COP(=S)(OC)SCn1nnc2ccccc2c1=O`, the result was inactive.

Turning to `Clc1cccc(C(Cl)(Cl)Cl)n1`, the result was inactive.

Turning to `CCOP(=S)(OCC)Oc1nc(Cl)n(C(C)C)n1`, the result was inactive.

Consider `C=CCOC(=O)C(C)(C)OC(=O)c1cc(-n2c(=O)cc(C(F)(F)F)n(C)c2=O)ccc1Cl`, for which the result was inactive.

Take `CCN(CC)c1nc(C)cc(OP(=S)(OC)OC)n1`: the result was inactive.

With `CSC(=O)c1c(C(F)F)nc(C(F)(F)F)c(C(=O)SC)c1CC(C)C`, the result was inactive.

`O=C(Nc1ccccc1-c1ccc(Cl)cc1)c1cccnc1Cl`: the result was inactive.

Regarding `OC(c1ccc(Cl)cc1)(c1ccc(Cl)cc1)C(Cl)(Cl)Cl`, the AC50 was 50 µM (active).

On to `CCOP(=O)(OCC)Oc1nc(Cl)c(Cl)cc1Cl`, for which the result was inactive.

As for `CCCCC(C#N)(Cn1cncn1)c1ccc(Cl)cc1` (configuration not stated), the result was inactive.

Turning to `CC(C)=CC1C(C(=O)OCc2coc(Cc3ccccc3)c2)C1(C)C` (configuration not stated), the outcome was inactive.

Regarding `CCCCC(O)(Cn1cncn1)c1ccc(Cl)cc1Cl` (configuration not stated), the result was inactive.

Consider `COC(=O)c1c(C(F)F)nc(C(F)(F)F)c(C2=NCCS2)c1CC(C)C`, for which the result was inactive.

For `CO/N=C(/C1=NOCCO1)c1ccccc1Oc1ncnc(Oc2ccccc2Cl)c1F`, the AC50 was 10.9 µM (active).

`CCN(CC)C(=O)C(C)Oc1cccc2ccccc12` (configuration not stated): the outcome was inactive.

In the case of `Nc1c(Cl)c(Cl)nc(C(=O)O)c1Cl`, the result was inactive.

Turning to `COc1ccc(-c2ccccc2)cc1NNC(=O)OC(C)C`, the result was inactive.

Turning to `CCOc1cc(C(C)(C)C)ccc1C1COC(c2c(F)cccc2F)=N1` (configuration not stated), the result was inactive.

Take `Cc1ccc(N=CN(C)C=Nc2ccc(C)cc2C)c(C)c1`: the outcome was inactive.

On to `CC1(C)C(C=C(Cl)Cl)C1C(=O)OC(C#N)c1cccc(Oc2ccccc2)c1` (configuration not stated), for which the result was inactive.

On to `CCOC(=O)C(C)OC(=O)c1cc(Oc2ccc(C(F)(F)F)cc2Cl)ccc1[N+](=O)[O-]` (configuration not stated), for which the result was inactive.

On to `CC1(C)C(C(=O)OC(C#N)c2cccc(Oc3ccccc3)c2)C1(C)C` (configuration not stated), for which the result was inactive.

With `CCOc1nc(F)cc2nc(S(=O)(=O)Nc3c(Cl)cccc3Cl)nn12`, the result was inactive.

For the compound `C=C(C)CN(CC)c1c([N+](=O)[O-])cc(C(F)(F)F)cc1[N+](=O)[O-]`, the AC50 is 9.92 µM (active).

For the compound `COP(=S)(OC)Oc1ccc([N+](=O)[O-])c(C)c1`, the result was inactive.

For `CCNP(=S)(OC)O/C(C)=C/C(=O)OC(C)C` (configuration not stated), the outcome was inactive.

With `O=C1C2CC=CCC2C(=O)N1SC(Cl)(Cl)Cl` (configuration not stated), the outcome was inactive.

Turning to `N#Cc1c[nH]cc1-c1cccc2c1OC(F)(F)O2`, the outcome was inactive.

Regarding `CCCCOCN(C(=O)CCl)c1c(CC)cccc1CC`, the result was inactive.

Turning to `CC1(C)CON(Cc2ccccc2Cl)C1=O`, the result was inactive.

`CC(C)Oc1cccc(NC(=O)c2ccccc2C(F)(F)F)c1`: the result was inactive.
